The target in assay [1] is Rap guanine nucleotide exchange factor 3 (Homo sapiens) (UniProt O95398). Nature of the assay: Confirmatory qHTS for agonist of cAMP-regulated guanine nucleotide exchange factor 3 (EPAC1) (AID 1645881).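 Further: EPAC1 catalysed release of BODIPY-GDP from Rap1B seen as fluorescence loss; 100% = effect of cAMP agonist control; nearly all actives have a fitted effect of over 75% in size.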
For assay [2], the target named is Rap guanine nucleotide exchange factor 4 (Homo sapiens) (UniProt Q8WZA2). Put plainly: Confirmatory qHTS for agonist of cAMP-regulated guanine nucleotide exchange factor 4 (EPAC2) (AID 1645884).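 Further: nucleotide exchange releases bodipy-GDP from Rap1 and this lowers its fluorescence; nearly all actives have a fitted effect of over 65% in size.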 Further: potency means the concentration at half of the fitted maximal effect. On activation: on the % scale 0 is the no-effect control and ±100 the full control effect.
Chain of Rap guanine nucleotide exchange factor 4 (Homo sapiens) (Q8WZA2 whole entry, looked up): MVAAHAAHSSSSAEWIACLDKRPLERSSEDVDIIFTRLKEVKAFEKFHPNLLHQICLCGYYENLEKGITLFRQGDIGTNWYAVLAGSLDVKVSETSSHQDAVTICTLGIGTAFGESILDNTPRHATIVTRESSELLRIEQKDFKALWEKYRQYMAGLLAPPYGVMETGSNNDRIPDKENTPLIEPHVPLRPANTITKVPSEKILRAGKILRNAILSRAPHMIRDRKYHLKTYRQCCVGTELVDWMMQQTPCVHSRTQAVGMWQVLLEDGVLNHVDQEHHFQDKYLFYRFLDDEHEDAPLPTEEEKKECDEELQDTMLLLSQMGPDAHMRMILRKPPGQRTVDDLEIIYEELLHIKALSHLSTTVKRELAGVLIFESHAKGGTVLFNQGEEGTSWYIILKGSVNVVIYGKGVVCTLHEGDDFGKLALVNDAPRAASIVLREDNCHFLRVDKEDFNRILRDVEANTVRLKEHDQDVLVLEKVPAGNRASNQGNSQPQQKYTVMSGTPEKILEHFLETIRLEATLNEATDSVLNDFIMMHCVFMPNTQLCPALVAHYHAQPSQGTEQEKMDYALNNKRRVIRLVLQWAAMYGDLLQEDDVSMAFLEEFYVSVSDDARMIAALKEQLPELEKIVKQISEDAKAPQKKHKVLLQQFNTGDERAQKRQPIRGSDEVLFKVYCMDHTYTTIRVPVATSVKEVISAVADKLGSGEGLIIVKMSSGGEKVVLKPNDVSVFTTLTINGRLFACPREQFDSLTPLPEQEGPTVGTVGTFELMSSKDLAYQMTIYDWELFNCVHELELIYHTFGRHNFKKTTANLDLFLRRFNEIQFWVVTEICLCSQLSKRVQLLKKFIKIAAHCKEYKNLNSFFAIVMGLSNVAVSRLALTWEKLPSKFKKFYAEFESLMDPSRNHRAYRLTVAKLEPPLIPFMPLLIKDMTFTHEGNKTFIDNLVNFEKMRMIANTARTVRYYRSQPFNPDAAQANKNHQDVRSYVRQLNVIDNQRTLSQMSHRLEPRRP
In assay [3] the target is Rap guanine nucleotide exchange factor 3 (Homo sapiens) (UniProt O95398). Nature of the assay: Counterscreen qHTS for antagonist of cAMP-regulated guanine nucleotide exchange factor 3 (EPAC1) (AID 1645888). Further: % of control where 0% means no effect. Summed up: (§1)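 Measured: fluorescence of BODIPY-GDP bound to Rap1B, which falls as exchange proceeds. Conditions include 50 uM competing GDP, 5 and 30 min reads, and a later cAMP challenge for antagonist detection.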

For assay [4] the target is unchanged. Put plainly: Counterscreen qHTS for agonist of cAMP-regulated guanine nucleotide exchange factor 3 (EPAC1) (AID 1645889). Further: % of control where 0% means no effect; nearly all actives have a fitted effect of over 40% in size. The method, boiled down:
as §1

Molecules are shown by their SMILES. Inconclusive results are not listed. A number with no mark means an inactive call. The source made the active and inactive calls. The call rests on the fitted dose curve; in most records, active means well fitted curve in the direction sought with a large enough effect; inconclusive means small, poorly fitted or top-dose-only effect, or another doubt; inactive means no such curve, though single readings can be large; an effect the other way counts as inactive or inconclusive.

These results are taken from PubChem BioAssay (NCATS).

Chain of Rap guanine nucleotide exchange factor 3 (Homo sapiens) (O95398 whole entry, looked up): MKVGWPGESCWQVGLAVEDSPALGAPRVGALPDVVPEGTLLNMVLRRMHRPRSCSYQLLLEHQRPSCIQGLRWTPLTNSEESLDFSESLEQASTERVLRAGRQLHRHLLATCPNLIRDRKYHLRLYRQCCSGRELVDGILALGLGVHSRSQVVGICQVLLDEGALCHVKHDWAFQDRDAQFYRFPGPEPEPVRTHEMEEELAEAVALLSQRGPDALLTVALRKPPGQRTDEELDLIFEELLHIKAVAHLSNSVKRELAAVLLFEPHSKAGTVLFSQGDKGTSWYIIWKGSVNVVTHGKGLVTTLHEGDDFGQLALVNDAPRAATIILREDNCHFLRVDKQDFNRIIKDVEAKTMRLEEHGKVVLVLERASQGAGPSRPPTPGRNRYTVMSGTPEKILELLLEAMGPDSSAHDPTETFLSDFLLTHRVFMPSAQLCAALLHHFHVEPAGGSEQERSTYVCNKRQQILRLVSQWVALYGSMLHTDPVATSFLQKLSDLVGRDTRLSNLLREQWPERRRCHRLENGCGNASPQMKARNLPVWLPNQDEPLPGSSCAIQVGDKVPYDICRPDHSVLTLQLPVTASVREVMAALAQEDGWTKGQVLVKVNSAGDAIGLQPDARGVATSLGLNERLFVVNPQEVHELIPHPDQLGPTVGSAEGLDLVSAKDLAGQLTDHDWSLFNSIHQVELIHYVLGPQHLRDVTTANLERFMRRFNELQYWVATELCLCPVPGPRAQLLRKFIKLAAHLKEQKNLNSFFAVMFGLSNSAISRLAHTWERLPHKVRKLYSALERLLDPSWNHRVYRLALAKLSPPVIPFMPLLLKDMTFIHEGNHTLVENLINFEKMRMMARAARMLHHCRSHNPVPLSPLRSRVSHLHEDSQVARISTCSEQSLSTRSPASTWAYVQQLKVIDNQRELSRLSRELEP

Turning to `COc1cc(NC(=O)c2ccccc2NS(=O)(=O)c2ccc(Cl)s2)cc(OC)c1`, the Potency entry in assay [1], in assay [2] and in assay [3] was “inactive” each time.
For `Cc1ccc(S(=O)(=O)/N=C2\C=C(NS(=O)(=O)c3ccccc3)C(=O)c3ccccc32)c(C)c1`, in assay [1], the Potency result was “inactive”. The activation in assay [2] is 5.26% [at 17.1 µM, percent relative to cAMP agonist control]. In addition, the activity change, negative = inhibition in assay [3] was -5.99% [at 30.8 µM].
On to `CC(C)=CCc1c(O)ccc2c1OC(c1ccc(O)c(O)c1)CC2=O` (stereo not drawn), for which the Potency result in assay [1], in assay [2] and in assay [3] was “inactive” in each case.
Regarding `CCCCn1c(N)c(N(CCOC)C(=O)c2ccc(-c3ccc(C(C)=O)cc3)o2)c(=O)[nH]c1=O`, the Potency result in assay [1], in assay [2] and in assay [3] was “inactive” throughout.
Regarding `CC(C)CCNC(=O)c1cnn2c(C(F)(F)F)cc(-c3ccco3)nc12`, the Potency result in assay [1], in assay [2] and in assay [3] was “inactive” in each case.
Turning to `CC(C)C[C@H]1COCCS(=O)(=O)N1Cc1ccc(Cl)c(Cl)c1`, the Potency entry in assay [1] is “inactive”. In addition, in assay [2], the activation is 1.63% [at 17.1 µM, percent relative to cAMP agonist control]. Further, the activity change, negative = inhibition in assay [3] was -4.43% [at 30.8 µM].
On to `Nc1ccc(S(=O)(=O)Nc2nccs2)cc1N=Nc1ccccc1[N+](=O)[O-]`, for which, in assay [1], the Potency result was “inactive”. Moreover, the activation in assay [2] is 0% [at 17.1 µM, percent relative to cAMP agonist control]. Moreover, the activity change, negative = inhibition in assay [3] was -16% [at 30.8 µM].
With `CCOc1ccccc1NC(=O)C1COc2ccccc2O1` (stereo not drawn), the Potency entry in assay [1], in assay [2] and in assay [3] was “inactive” each time.
Turning to `CCc1noc(C)c1C(=O)Nc1nc2c(C)cc(C)cc2s1`, the Potency result in assay [1], in assay [2] and in assay [3] was “inactive” each time.
As for `Cc1ccc(S(=O)(=O)Oc2cccc(/C=N/Nc3ccc(C(=O)O)cc3)c2)cc1`, the Potency result in assay [1], in assay [2] and in assay [3] was “inactive” throughout.
On to `Cc1cc(Cl)ccc1Oc1ccccc1C(=O)CC#N`, for which the Potency entry in assay [1], in assay [2] and in assay [3] was “inactive” throughout.
Turning to `CC(C)CNC(=O)C1Nc2ccc(OC(F)(F)F)cc2C2C=CCC12` (stereo not drawn), the Potency result in assay [1], in assay [2] and in assay [3] was “inactive” each time.
With `Cc1cc2c(C)nc(N/N=C/c3ccc(F)cc3)nc2o1`, the Potency entry in assay [1], in assay [2] and in assay [3] was “inactive” each time.
Consider `O=S(=O)(Nc1ccccc1N1CCCC1)c1ccccc1C(F)(F)F`, for which the Potency entry in assay [1], in assay [2], in assay [3] and in assay [4] was “inactive” in each case.
Consider `CN1CCc2nc3sc(C(=O)C45CC6CC(CC(C6)C4)C5)c(N)c3cc2C1`, for which the Potency entry in assay [1] and in assay [3] was “inactive” each time. Besides, the Potency in assay [2] is 100 µM (active).
With `Nc1ccc(C(=O)N2CCN(S(=O)(=O)c3ccc(Cl)s3)CC2)cc1[N+](=O)[O-]`, the Potency entry in assay [1], in assay [2] and in assay [3] was “inactive” each time.
With `Cc1c(C(=O)N2CCCC2)oc2ccc(Br)cc12`, the Potency entry in assay [1], in assay [2] and in assay [3] was “inactive” each time.
For the molecule `CCOc1ccc(S(=O)(=O)Nc2nc3ccccc3nc2-n2ccc(=NC(=O)c3cccs3)cc2)cc1`, the Potency result in assay [1], in assay [2] and in assay [3] was “inactive” throughout.
Consider `CC(C)NC(=O)c1sc2nc(-c3cccs3)cc(-c3cccs3)c2c1N`, for which the Potency entry in assay [1], in assay [2] and in assay [3] was “inactive” in each case.
Consider `CCCN(CC(=O)Nc1ccccc1C)C(=O)C1CCN(c2ncnc3sc(C)c(C)c23)CC1`, for which the Potency entry in assay [1], in assay [2] and in assay [3] was “inactive” each time.
`CC(=O)NC(C)(c1ccccc1)c1nc(-c2cc(F)cc(F)c2)cs1` (stereo not drawn): the Potency result in assay [1], in assay [2] and in assay [3] was “inactive” throughout.
As to `C=C1CC2C(=O)N(Cc3cc(OC)ccc3OC)C(C(=O)OCC)(C(=O)OCC)C1N2C(=O)OC(C)(C)C` (stereo not drawn), the Potency entry in assay [1], in assay [2], in assay [3] and in assay [4] was “inactive” each time.
With `CC(C)OP(=O)(OC(C)C)C1(NS(=O)(=O)c2ccc(Cl)cc2)C=C(Cl)C(=O)C(Cl)=C1`, in assay [1], the Potency result was “inactive”. Further, the activation in assay [2] was -0.932% [at 17.1 µM, percent relative to cAMP agonist control]; in assay [4] it was 22.3% [at 30.8 µM]. Further, the activity change, negative = inhibition in assay [3] is -5.74% [at 30.8 µM].
Take `CCOC(=O)c1c(CC(C)C)csc1NC(=O)COC(=O)c1ccc(O)cc1`: the Potency entry in assay [1], in assay [2], in assay [3] and in assay [4] was “inactive” throughout.
For `O=C(CSc1nnc(-c2ccco2)c(-c2ccco2)n1)c1ccccc1`, the Potency entry in assay [1], in assay [2], in assay [3] and in assay [4] was “inactive” each time.
On to `O=S(=O)(Nc1ccccc1-c1ccccc1)c1ccccc1`, for which the Potency result in assay [1], in assay [2], in assay [3] and in assay [4] was “inactive” each time.
As for `O=C(COC(=O)c1c2c(nc3ccccc13)/C(=C\c1ccco1)CC2)NC1CCCC1`, the Potency entry in assay [1], in assay [2], in assay [3] and in assay [4] was “inactive” in each case.
As to `CC(=O)NC(c1ccc(Cl)cc1Cl)c1ccc2cccnc2c1O` (stereo not drawn), the Potency result in assay [1], in assay [2], in assay [3] and in assay [4] was “inactive” each time.
For `COC1OC(c2ccccc2)=C(c2cnc(N)nc2)c2ccc(F)cc21` (stereo not drawn), the Potency result in assay [1] is “inactive”. For the same molecule, the activation is 3.06% [at 17.1 µM, percent relative to cAMP agonist control] in assay [2] and 11.3% [at 30.8 µM] in assay [4]. Besides, the activity change, negative = inhibition in assay [3] is -3.58% [at 30.8 µM].
Take `CCCCN(CCCC)Cc1cc(=O)oc2cc(OC)ccc12`: the Potency entry in assay [1], in assay [2], in assay [3] and in assay [4] was “inactive” each time.
As to `COc1ccc(/C=N/NC(=O)c2ccccc2O)cc1Cn1nnc2ccccc21`, the Potency entry in assay [1], in assay [2], in assay [3] and in assay [4] was “inactive” throughout.
On to `CCOC(=O)C1C(=O)C=C(c2ccc(C)cc2)CC1c1ccccc1` (stereo not drawn), for which the Potency entry in assay [1] was “inactive”. Moreover, the activation in assay [2] is 7.74% [at 17.1 µM, percent relative to cAMP agonist control]; in assay [4], 8.22% [at 30.8 µM]. Moreover, in assay [3], the activity change, negative = inhibition was -1.31% [at 30.8 µM].
